Laboratory results as given in PubChem BioAssay (NCATS).
Results filed as inconclusive are left out. Calls of active or inactive are those of the source. Unless noted, calls follow the shape of the dose curve; as a rule, active = well fitted curve in the direction sought with a large enough effect; inconclusive = small, poorly fitted or top-dose-only effect, or another doubt; inactive = no such curve, though single readings can be large; an effect the other way counts as inactive or inconclusive.

Legend:
[1] = AP1 Signaling Pathway (AID 357; active = well fitted curve in either direction with a large enough effect, not every such curve was filed as active;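 also: ME-180 reporter cells stimulated with EGF at its EC50 level; % is scaled to controls: 0 for no effect and ±100 for the full control effect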)
Outline: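 AP-1-bla ME-180 cells, Opti-MEM + 0.5% dialyzed FBS, plated overnight 37 °C. Cpd titration + EC50 EGF, 5 h 37 °C. CCF4 2.5 h RT; ex 405, em 460/530 ratio → %activity, AC50.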

[2] = molecular target: Cytochrome P450 1A2 (Homo sapiens) (UniProt P05177); assay: p450-cyp1a2 (AID 410; calls by dose curve; also: potency is read from the fitted curve at half-maximal effect;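 as to activity change, negative = inhibition: -100% = full effect of reference inhibitor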)
Outline: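 O-Demethylation of luciferin 6' methyl ether by human CYP1A2 is monitored as luciferase luminescence. Substrate sits at Km (100uM); enzyme is 20nM. Values are scaled to 57 uM furafylline as maximal inhibition.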

[3] = NFAT Signaling Pathway (AID 444; active = well fitted curve in either direction with a large enough effect, not every such curve was filed as active;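 also: carbachol stimulus at about its EC50 of 1 µM final; % is scaled to controls: 0 for no effect and ±100 for the full control effect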); settings: Jurkat NFAT-bla M1, carbachol, beta-lactamase ratio, 5 h; at 17.2 µM (top of the series) unless noted
Outline: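 Read-out: CCF4 FRET ratio (460 nm/530 nm) after 1 h RT dye loading, used for %activity and AC50 from titration series. Cells: Jurkat NFAT-β-lactamase/M1 line, treated with compound plus 1 uM carbachol for 5 h, 37 °C.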

[4] = Stat Signaling Pathway (AID 446; active = well fitted curve in either direction with a large enough effect, not every such curve was filed as active;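 also: ME-180 cervical cancer cells given 40 pM IL-6 alongside compound; SIE-controlled beta-lactamase reporter measured as 460/530 nm FRET emission ratio; % is scaled to controls: 0 for no effect and ±100 for the full control effect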)
Outline: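 FRET read-out (405 nm excitation, 460/530 nm emission) of a beta-lactamase reporter under a STAT-inducible element in ME-180 cervical carcinoma cells. Cells with compound receive 40 pM IL-6 for 5 h. Values are normalised to AC90 stimulation and AC90 JAK-inhibitor controls.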

[5] = molecular target: 3',5'-cyclic-AMP phosphodiesterase 4B (Homo sapiens) (UniProt Q07343); assay: qHTS Assay for Inhibitors of PDE-IV (AID 607; active = well fitted activation curve with a large enough effect in the main read-out, with a control signal flat, not every such curve was filed as active; also: % of control where 0% means no effect)
Outline: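 Cell-based read-out of cAMP via a modified cyclic nucleotide-gated channel and membrane potential dye (535/590 nm) in HEK293 cells expressing PDE4 endogenously. Compounds tested up to 22.9 uM final; 100 uM RO 20-1724 reference.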

[6] = qHTS Assay for Lipid Storage Modulators (AID 1519; calls by dose curve); settings: Drosophila S3 cells, BODIPY lipid droplet/cell ratio, laser cytometry, cells loaded with oleic acid; for activity change, negative = inhibition: at 25.7 µM (top of the series)
Outline: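 Cells seeded at 5,000 per well were treated with compounds over a concentration series and loaded with oleic acid (400 uM, as added). Lipid droplet fluorescence (488 nm excitation, 500-530 nm channel) was read by laser-scanning cytometry and normalized to 20 uM Triacsin C.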

[7] = molecular target: Ubiquitin carboxyl-terminal hydrolase 1 (Homo sapiens) (UniProt O94782); assay: Inhibitors of USP1/UAF1: Pilot qHTS (AID 504865);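 also: rhodamine fluorescence freed from ubiquitin-rhodamine substrate followed over time; top concentration of the series differs between compounds; % is scaled to controls: 0 for no effect and ±100 for the full control effect; nearly all actives have a fitted effect of over 35% in size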
Outline: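 In 50mM HEPES pH 7.8 containing 0.5mM EDTA, 1mM TCEP, 0.1 mg/ml BSA and 0.01% Tween-20, 1nM USP1/UAF1 is exposed to compound for 15 min, then Ub-Rho (150nM final) is added and fluorescence is read over time.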

[8] = molecular target: Glucocorticoid receptor (Homo sapiens) (UniProt P04150); assay: GR-GFP Redistribution (AID 450;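 active = compounds whose dose series gives a full or clear partial fitted curve of increased nuclear translocation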; also: potency is read from the fitted curve at half-maximal effect); settings: U2OS GR-GFP nuclear translocation, laser cytometry, 2 h
[9] = molecular target: Glucocorticoid receptor (Homo sapiens) (UniProt P04150); assay: GR-EFC Redistribution (AID 451; calls by dose curve; also: potency is read from the fitted curve at half-maximal effect); settings: CHO-K1 GR-EFC translocation, beta-gal luminescence, 2 h
Outline: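 Translocation of GR-ED fusion to nuclear EA restores b-gal, read by luminescence after 1 h room-temperature detection. Engineered CHO-K1 biosensor cells, 1,000/well, exposed 2 h at 37 C to titrations up to 46 uM final.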

[10] = molecular target: Mitogen-activated protein kinase 10 (Mus musculus) (UniProt Q61831); assay: JNK3 AlphaScreen Assay (AID 530; active = well fitted curve in either direction with a large enough effect, not every such curve was filed as active;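 also: kinase came from lysate of stimulated human HepG2 cells; signal reports phosphorylation of biotinylated GST-cJun 1-79 at Ser73 with 10 µM ATP; % is scaled to controls: 0 for no effect and ±100 for the full control effect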)
Outline: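 qHTS titrations with 15 min compound pre-incubation before adding ATP (10 uM final). Read-out: AlphaScreen of Ser73-phosphorylated biotin-GST-cJun using HepG2 lysate JNK3 activated by IL-1β and TNFα.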

[11] = molecular target: Luciferin 4-monooxygenase (Photinus pyralis) (UniProt P08659); assay: Biochemical firefly luciferase enzyme assay for NPC (AID 624030);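 also: purified P. pyralis luciferase at 10 nM with luciferin and ATP substrate; 0% = DMSO and -100% = full luciferase inhibition by PTC124 control; nearly all actives have a fitted effect of over 70% in size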
Outline: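 Direct inhibition of firefly luciferase enzyme (10 nM final, 50 mM Tris Acetate) assessed by luminescence within 5 minutes. Percent activity scaled between DMSO and PTC124 positive control, with concentration-effect curves classified by fit quality and response.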

[12] = S16 Schwann cell viability assay (CellTiter-Glo assay) (AID 624031);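 also: native untransfected S16 rat Schwann cells; cellular ATP luminescence as a viability measure; plate controls were DMSO-treated cells for no effect and cell-free wells for full effect; nearly all actives have a fitted effect of over 70% in size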
Outline: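 Concentration-effect curves come from CellTiter-Glo luminescence of S16 rat Schwann cells after 24 h compound exposure. Each reading was normalized to DMSO wells (0%) and wells without cells, and curves were ranked by r2 and response magnitude.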

[13] = S16 Schwann cell PMP22 intronic element beta-lactamase assay (AID 624044; calls by dose curve;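 also: 0% = DMSO and -100% = potassium clavulanate positive control; nearly all actives have a fitted effect of over 15% in size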)
Outline: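 Beta-lactamase reporter under a PMP22 intronic regulatory element in stable S16 rat Schwann cells; 24 h compound exposure. 460 nm blue signal normalized between DMSO (0%) and potassium clavulanate, with 535 nm FRET tracking viability; curves classed by r2 and response.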

[14] = system: FAB9; assay: qHTS profiling for inhibitors of Plasmodium falciparum proliferation (AID 504749); also: nearly all actives have a fitted effect of over 60% in size; also: potency is read from the fitted curve at half-maximal effect;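 as to activity, negative = inhibition: 0% = DMSO vehicle and full inhibition = artemisinin control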; settings: P. falciparum in erythrocytes, SYBR Green DNA, 72 h; series mostly up to 12.8 µM
Outline: (§1)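 SYBR Green fluorescence of parasite DNA, read after lysis and overnight dark incubation, measured growth over 72 h in erythrocyte culture at 0.3% parasitemia and 2.5% hematocrit. Data normalised to DMSO and 0.29 uM artemisinin, with plate-drift correction.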

[15] = system: JCK; assay: as above; settings: P. falciparum in erythrocytes, SYBR Green DNA, 72 h; series mostly up to 12.8 µM
Outline: as §1

[16] = system: SC27B; assay: as above; settings: P. falciparum in erythrocytes, SYBR Green DNA, 72 h; series mostly up to 12.8 µM
Outline: as §1

[17] = as above; settings: P. falciparum in erythrocytes, SYBR Green DNA, 72 h, at 12.8 µM (top of the series)
Outline: as §1

[18] = system: C2A; assay: as above; settings: P. falciparum in erythrocytes, SYBR Green DNA, 72 h; series mostly up to 12.8 µM
Outline: as §1

[19] = system: CP217; assay: as above; settings: P. falciparum in erythrocytes, SYBR Green DNA, 72 h; series mostly up to 12.8 µM
Outline: as §1

[20] = system: CP250; assay: as above; settings: P. falciparum in erythrocytes, SYBR Green DNA, 72 h; series mostly up to 12.8 µM
Outline: as §1

[21] = measured here: cell count channel max response
[22] = measured here: lipid channel max response

Ubiquitin carboxyl-terminal hydrolase 1 (Homo sapiens), sequence (O94782 whole entry, looked up): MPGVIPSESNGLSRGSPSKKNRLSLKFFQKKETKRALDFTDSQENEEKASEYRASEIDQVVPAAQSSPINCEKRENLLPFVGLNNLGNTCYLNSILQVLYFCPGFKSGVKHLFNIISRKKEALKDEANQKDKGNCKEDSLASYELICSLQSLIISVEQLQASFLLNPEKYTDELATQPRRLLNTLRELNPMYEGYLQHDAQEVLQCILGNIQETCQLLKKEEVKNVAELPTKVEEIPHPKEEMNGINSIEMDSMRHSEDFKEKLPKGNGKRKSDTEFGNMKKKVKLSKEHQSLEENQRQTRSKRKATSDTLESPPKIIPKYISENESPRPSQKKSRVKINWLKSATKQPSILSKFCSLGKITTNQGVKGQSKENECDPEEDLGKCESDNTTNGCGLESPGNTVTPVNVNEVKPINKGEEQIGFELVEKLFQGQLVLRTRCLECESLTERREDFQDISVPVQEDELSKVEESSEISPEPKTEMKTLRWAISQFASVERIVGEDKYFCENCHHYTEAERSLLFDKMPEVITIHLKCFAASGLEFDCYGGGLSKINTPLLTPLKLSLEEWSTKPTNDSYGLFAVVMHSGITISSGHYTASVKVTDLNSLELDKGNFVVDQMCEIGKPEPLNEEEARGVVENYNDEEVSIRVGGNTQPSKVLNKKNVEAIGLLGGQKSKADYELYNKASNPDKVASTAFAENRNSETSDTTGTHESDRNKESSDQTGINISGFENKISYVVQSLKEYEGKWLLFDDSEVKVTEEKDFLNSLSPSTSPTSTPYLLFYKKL
Glucocorticoid receptor (Homo sapiens), sequence (P04150 whole entry, looked up, the tested form may be a part): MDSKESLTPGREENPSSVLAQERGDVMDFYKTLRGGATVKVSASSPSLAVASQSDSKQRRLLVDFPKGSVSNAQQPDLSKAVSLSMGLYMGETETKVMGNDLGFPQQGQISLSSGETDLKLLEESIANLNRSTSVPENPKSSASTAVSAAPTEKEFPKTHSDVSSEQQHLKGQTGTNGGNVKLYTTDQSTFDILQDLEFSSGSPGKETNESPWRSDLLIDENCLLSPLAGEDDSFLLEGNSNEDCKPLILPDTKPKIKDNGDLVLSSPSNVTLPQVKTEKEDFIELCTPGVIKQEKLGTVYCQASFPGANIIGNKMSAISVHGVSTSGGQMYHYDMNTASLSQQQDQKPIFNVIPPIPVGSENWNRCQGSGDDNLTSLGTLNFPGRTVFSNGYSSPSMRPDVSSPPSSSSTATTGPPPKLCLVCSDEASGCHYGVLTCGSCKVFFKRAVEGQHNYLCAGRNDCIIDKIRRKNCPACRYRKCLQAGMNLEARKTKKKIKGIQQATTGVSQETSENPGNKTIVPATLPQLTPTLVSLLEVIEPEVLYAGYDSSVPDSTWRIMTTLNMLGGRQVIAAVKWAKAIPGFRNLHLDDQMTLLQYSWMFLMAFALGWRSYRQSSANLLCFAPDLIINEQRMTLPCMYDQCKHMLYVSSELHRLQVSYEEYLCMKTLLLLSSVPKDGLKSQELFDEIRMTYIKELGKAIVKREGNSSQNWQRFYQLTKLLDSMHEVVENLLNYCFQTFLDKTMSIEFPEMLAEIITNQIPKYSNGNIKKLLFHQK
3',5'-cyclic-AMP phosphodiesterase 4B (Homo sapiens), sequence (Q07343 whole entry, looked up): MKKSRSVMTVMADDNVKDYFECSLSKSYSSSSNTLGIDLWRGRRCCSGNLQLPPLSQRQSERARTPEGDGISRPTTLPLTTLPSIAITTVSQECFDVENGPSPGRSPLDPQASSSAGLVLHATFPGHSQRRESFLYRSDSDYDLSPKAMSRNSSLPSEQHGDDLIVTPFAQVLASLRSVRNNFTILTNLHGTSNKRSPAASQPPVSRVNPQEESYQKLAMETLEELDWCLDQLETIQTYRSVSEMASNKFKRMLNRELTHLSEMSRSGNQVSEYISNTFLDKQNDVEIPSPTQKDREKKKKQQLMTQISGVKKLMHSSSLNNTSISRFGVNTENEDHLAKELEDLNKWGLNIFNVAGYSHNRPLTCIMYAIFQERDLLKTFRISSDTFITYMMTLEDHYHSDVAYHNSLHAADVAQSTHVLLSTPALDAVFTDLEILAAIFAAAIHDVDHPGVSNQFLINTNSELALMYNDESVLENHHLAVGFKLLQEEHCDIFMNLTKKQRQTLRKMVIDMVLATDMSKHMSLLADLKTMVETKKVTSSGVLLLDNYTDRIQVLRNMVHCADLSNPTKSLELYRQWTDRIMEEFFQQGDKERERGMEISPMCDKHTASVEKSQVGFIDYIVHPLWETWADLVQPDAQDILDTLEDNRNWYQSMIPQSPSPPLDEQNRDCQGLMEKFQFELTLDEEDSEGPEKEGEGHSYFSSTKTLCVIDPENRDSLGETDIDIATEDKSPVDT
Cytochrome P450 1A2 (Homo sapiens), sequence (P05177 whole entry, looked up): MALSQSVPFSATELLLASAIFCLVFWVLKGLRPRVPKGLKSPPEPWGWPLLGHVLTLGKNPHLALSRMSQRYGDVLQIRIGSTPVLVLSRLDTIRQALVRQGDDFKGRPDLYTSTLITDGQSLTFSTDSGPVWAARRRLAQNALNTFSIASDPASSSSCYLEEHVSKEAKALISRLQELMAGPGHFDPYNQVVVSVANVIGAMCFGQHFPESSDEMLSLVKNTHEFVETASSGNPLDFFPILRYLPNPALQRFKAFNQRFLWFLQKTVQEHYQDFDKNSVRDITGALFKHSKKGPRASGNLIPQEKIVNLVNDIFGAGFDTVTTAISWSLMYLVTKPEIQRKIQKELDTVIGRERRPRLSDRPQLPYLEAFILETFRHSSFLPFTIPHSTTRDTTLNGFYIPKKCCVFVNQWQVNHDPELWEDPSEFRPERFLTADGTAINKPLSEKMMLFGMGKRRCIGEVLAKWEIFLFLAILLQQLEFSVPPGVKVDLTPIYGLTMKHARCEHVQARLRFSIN
Luciferin 4-monooxygenase (Photinus pyralis), sequence (P08659 whole entry, looked up): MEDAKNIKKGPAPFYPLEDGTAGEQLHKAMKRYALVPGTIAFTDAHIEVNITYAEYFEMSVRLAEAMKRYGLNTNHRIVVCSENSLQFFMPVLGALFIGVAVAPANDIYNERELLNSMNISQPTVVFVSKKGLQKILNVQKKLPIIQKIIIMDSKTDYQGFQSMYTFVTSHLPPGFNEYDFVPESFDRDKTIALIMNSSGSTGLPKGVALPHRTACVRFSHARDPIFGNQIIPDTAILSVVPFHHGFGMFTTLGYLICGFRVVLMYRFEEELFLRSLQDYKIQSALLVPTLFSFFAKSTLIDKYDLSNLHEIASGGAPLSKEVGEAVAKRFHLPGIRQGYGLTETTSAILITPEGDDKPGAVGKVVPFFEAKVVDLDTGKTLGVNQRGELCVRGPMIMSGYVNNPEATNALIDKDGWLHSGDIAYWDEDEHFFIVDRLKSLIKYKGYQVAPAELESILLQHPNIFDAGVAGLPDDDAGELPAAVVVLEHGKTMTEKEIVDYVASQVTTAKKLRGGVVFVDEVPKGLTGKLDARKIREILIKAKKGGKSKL

C[C@@]12C=CC(=O)C=C1CC[C@@H]1[C@@H]2[C@H](O)C[C@]2(C)[C@@H]1CC[C@]2(O)C(=O)CO
inactive: outcome [1] | Potency [2] | activity change, negative = inhibition [3] -7.95% | outcome [4] | outcome [5] | activity change, negative = inhibition [6] -5.21% | Potency [7]
-3.94%: max response [6, 22]
2.46%: max response [6, 21]

CO[C@H]1[C@H](O[C@H]2O[C@@H](C)[C@@H](O[C@@H]3C[C@](C)(O)[C@H](OC(=O)CC(C)C)[C@H](C)O3)[C@@H](N(C)C)[C@@H]2O)[C@@H](CC=O)C[C@@H](C)[C@@H](O)/C=C\C=C/C[C@@H](C)OC(=O)C[C@H]1OC(C)=O
-10.5%: max response [6, 21]
-14%: max response [6, 22]
inactive: outcome [1] | Potency [2] | activity change, negative = inhibition [3] -0.256% | Potency [8] > 20.6 µM | Potency [9] > 20.6 µM | Potency [10] | outcome [5] | activity change, negative = inhibition [6] -3.13% | Potency [11] | outcome [12] | Potency [13] | Potency [14] | Potency [15] | Potency [16]

CC(=O)C[C@H](c1ccc([N+](=O)[O-])cc1)c1c(O)c2ccccc2oc1=O
-11.4%: max response [6, 21]
inactive: outcome [1] | Potency [2] | activity change, negative = inhibition [3] -1.36% | outcome [4] | Potency [10] | outcome [5] | activity change, negative = inhibition [6] 3.15% | Potency [7] | Potency [11] | outcome [12] | Potency [13] | activity, negative = inhibition ([17]; parasite line A) 7.55% | activity, negative = inhibition ([17]; parasite line B) 3.6% | Potency [18] | Potency [19] | Potency [20] | Potency [14] | Potency [15] | Potency [16]
-10.7%: max response [6, 22]

CC(C)CC(=O)N[C@H](C(=O)N[C@H](C(=O)N[C@@H](CC(C)C)[C@H](O)CC(=O)N[C@@H](C)C(=O)N[C@@H](CC(C)C)[C@H](O)CC(=O)O)C(C)C)C(C)C
inactive: outcome [1] | Potency [2] | activity change, negative = inhibition [3] -1.98% | outcome [4] | Potency [10] | outcome [5] | activity change, negative = inhibition [6] 1.03% | Potency [7]
8.75%: max response [6, 22]
20.1%: max response [6, 21]

CCN1CCN(C(=O)N[C@H](C(=O)N[C@@H]2C(=O)N3[C@@H]2SC(C)(C)[C@@H]3C(=O)O)c2ccccc2)C(=O)C1=O
inactive: outcome [1] | Potency [2] | activity change, negative = inhibition [3] -2.87% | outcome [4] | outcome [5] | activity change, negative = inhibition [6] 0.264% | Potency [7]
-7.94%: max response [6, 21]
-7.68%: max response [6, 22]

C[C@@H]1Cc2ccccc2N1NC(=O)c1ccc(Cl)c(S(N)=O)c1 (stereo not given in full)
8.03%: max response [6, 21]
7.13%: max response [6, 22]
inactive: outcome [1] | Potency [2] | activity change, negative = inhibition [3] 6.1% | outcome [4] | Potency [10] | outcome [5] | activity change, negative = inhibition [6] -0.666% | Potency [7] | Potency [11] | Potency [13] | activity, negative = inhibition ([17]; parasite line A) 15.9% | activity, negative = inhibition ([17]; parasite line B) 17.7% | Potency [18] | Potency [19] | Potency [20] | Potency [14] | Potency [15] | Potency [16]

CC[C@H](CO)NCCN[C@@H](CC)CO
4.52%: max response [6, 22]
inactive: outcome [1] | Potency [2] | activity change, negative = inhibition [3] -11.9% | outcome [4] | Potency [10] | outcome [5] | activity change, negative = inhibition [6] -0.966% | Potency [7] | Potency [11] | outcome [12] | Potency [13] | activity, negative = inhibition ([17]; parasite line A) -3.07% | activity, negative = inhibition ([17]; parasite line B) 5.7% | Potency [18] | Potency [19] | Potency [20] | Potency [14] | Potency [15] | Potency [16]
4.79%: max response [6, 21]

C#C[C@@]1(O)CC[C@@H]2[C@@H]3CCC4=CC(=O)CC[C@@H]4[C@H]3CC[C@]21C
inactive: outcome [1] | Potency [2] | activity change, negative = inhibition [3] -7.42% | outcome [4] | Potency [10] | outcome [5] | activity change, negative = inhibition [6] -2.83% | Potency [7]
-9.96%: max response [6, 22]
-8.09%: max response [6, 21]

Clc1ccc(CC[C@H](Cn2ccnc2)Sc2c(Cl)cccc2Cl)cc1
-6.78%: max response [6, 22]
inactive: outcome [1] | outcome [4] | Potency [8] > 20.6 µM | Potency [9] > 20.6 µM | Potency [10] | activity change, negative = inhibition [6] 3.47% | Potency [11] | outcome [12] | Potency [13]
active: Potency [2] 3.98 µM | Potency [19] 3.55 µM | Potency [16] 3.98 µM
-3.86%: max response [6, 21]

CC[C@H](Cc1c(I)cc(I)c(N)c1I)C(=O)O
inactive: outcome [1] | outcome [4] | Potency [8] > 20.6 µM | Potency [9] > 20.6 µM | activity change, negative = inhibition [6] 0.772% | Potency [7] | Potency [11] | outcome [12] | Potency [13] | activity, negative = inhibition ([17]; parasite line A) 7.39% | activity, negative = inhibition ([17]; parasite line B) 11.4% | Potency [18] | Potency [19] | Potency [20] | Potency [14] | Potency [15] | Potency [16]
-5.23%: max response [6, 21]
active: Potency [2] 12.6 µM
-5.12%: max response [6, 22]
